The results in this text go back to ChEMBL document CHEMBL4513216, “Probing the Open Global Health Chemical Diversity Library for Multistage-Active Starting Points for Next-Generation Antimalarials” (ACS Infect Dis, 2020).

The campaign covered roughly 69,000 compounds. About 8,600 (12%) showed an effect of 50% or more. The list comes from a sample in which strong results are over-represented; it also holds similar structures and randomly drawn compounds.

For the experiment, the system named is Plasmodium berghei. In words: Screen against P. berghei liver stage (PbLuc), transformed with Luciferase, at 10uM. The format is functional, HepG2. To be noted: tested at 10 uM.
Turning to `CC(=O)N1CCO[C@@H]2CN(S(=O)(=O)C3CC3)C[C@@H]2C1`, the INHIBITION turned out to be 50.3%.
With `CC(C)CN1CC2(CCN(C(=O)C3CSC(C)(C)C(=O)N3)CC2)CC1=O` (stereo not drawn) the figure was 12%.
Consider `CCN(CC(=O)NC)C(=O)c1sc(Cc2ccccc2)nc1C`, for which the INHIBITION was -16%.
As for `CCSCC(C)NCc1cn2ccccc2n1` (stereo not drawn), the figure is -20%; as for `CNc1ncc(-c2csc(NC(=O)C[C@H]3COCCN3)n2)cn1`, 24.8%; as for `Cc1ccc(CC(=O)N2CCOC(c3ncc(CN(C)C)[nH]3)C2)s1` (stereo not drawn), 7.19%.
As for `CN(C)c1ncccc1CNC(=O)NCc1cccs1`, the figure is 41.2%.
With `O=C(C1CCCC1)N1CCC2(CC1)COCCN2CC1CC1` the figure was 39.1%; with `Cn1ccnc1CN1CCCN(Cc2noc(C3CC3)n2)CC1`, 11.2%; with `CC(=O)N1CCCn2nc(CNS(=O)(=O)N3CCC(C)CC3)cc2C1`, 15.7%.
Regarding `O=C(Cc1ccccc1)N1CCn2cc(Cn3cncn3)nc2C1`, the INHIBITION is reported as -28.7%.
`Cc1ccc(C2CN(C(=O)c3ccn(C)c(=O)c3)CCO2)nc1` (stereo not drawn): the INHIBITION turned out to be 44.8%.
With `COc1ccc2cc(NC(=O)CCCNc3ncccn3)cnc2c1` the figure was 46.1%; with `c1csc(CN2CC3(CCN(Cc4ccsc4)C3)C2)n1`, 0.542%.
On to `CN(Cc1nnc2n1CCC2)C(=O)CCc1ccc2c(c1)OCO2`, for which the INHIBITION stood at -21.8%.
With `c1nc(NCC2(N3CCOCC3)CCSC2)c2sccc2n1` (stereo not drawn) the figure was 91.1%; with `Cn1cc(CCC(=O)N2C[C@@H]3CC[C@H]2CN(Cc2cccnc2)C3)cn1`, 40.2%; with `CC1CCN(C)c2ccccc2N1C(=O)c1ccc(=O)n(C)c1` (stereo not drawn), -3.12%.
For the compound `CC(C)c1cc(NCC2(N(C)C)CCCC2)ncn1`, the INHIBITION is on record as 49.9%.
With `Cc1nc2[nH]cnc(Nc3cnn(C)c3)c-2n1` the figure was -10.6%; with `COCC(=O)N1CCCC(c2cc(C(F)F)n3ncnc3n2)C1` (stereo not drawn), 59.3%; with `Cc1ccccc1CC1(CO)CCCN(c2ncnc3sccc23)C1` (stereo not drawn), 87.9%.
With `CN(C(=O)c1cn(C)cn1)[C@@H]1CCC[C@@H](Oc2ccccc2)[C@@H]1O` the figure was 60.5%.
With `COC1CCN(c2ccc(NC(=O)C3CC3)cc2C(F)(F)F)CC1` the figure was 95.8%; with `Cc1c(C(=O)N(CCN(C)C)Cc2ccccn2)oc2ccccc12`, 63.7%; with `O=C1N(CC2CC2)CCC12CCCN(c1ncc(F)cn1)C2` (stereo not drawn), 42.4%.
In the case of `COc1ccccc1-n1cc(C(=O)NCCCn2ccnn2)cn1`, the INHIBITION was -12.5%.
With `c1cc(C2CCN(c3cncnc3)CC2)ccn1` the figure was 39.6%.
With `c1ccc(-c2cccc(N3CCC(NCCc4cscn4)CC3)c2)cc1` the figure was 69.9%.
With `CC(C)N1CCc2[nH]nc(C(=O)N3CCN(C)CC3)c2C1` the figure was 1.34%; with `COCC1c2nnn(CC3CC3)c2CCN1Cc1ccncc1` (stereo not drawn), 4.68%.
For the compound `C[C@@H]1CN(S(=O)(=O)c2ccc(F)cc2F)C[C@]1(C)O`, the INHIBITION is recorded as 45.6%.
With `Fc1cccc(CN2CCN(Cc3cscn3)CC2)c1` the figure was 36.7%; with `COCCc1nnc(NC(=O)CSCc2ccccc2)o1`, 2.84%.
Take `CN(C)c1ccc(CCCNC(=O)NCC(O)c2ccsc2)cc1` (stereo not drawn): the INHIBITION is on record as 8.92%.
As for `c1cnc(N2CCCC3(CCN(Cc4cccs4)C3)C2)nc1` (stereo not drawn), the figure is -20.8%.
With `Cc1cccc(S(=O)(=O)N2C[C@@H]3C[C@H](C(=O)NC4CCC4)[C@H](C2)O3)c1`, the INHIBITION was 5.36%.
With `Cc1cc(NCCc2cnccn2)nc(-c2ccccc2O)n1` the figure was 17.5%; with `Cc1cccc(CN2CCc3nnc(CO)n3CC2)n1`, 27.4%.
Consider `CC(COc1ccccc1)NS(C)(=O)=O` (stereo not drawn), for which the INHIBITION is listed as 52.6%.
With `CCn1nc(C)c(CCNC(=O)c2cccc(NCC(=O)O)c2)c1C` the figure was 22.3%; with `C=Cc1ccc(C(=O)N2CCCC(Nc3ccccc3)C2)cc1` (stereo not drawn), 50.3%; with `CCOc1ncccc1C(=O)N1CCCC1c1c(C)nn(C)c1OC` (stereo not drawn), 32.4%.
With `Fc1ccc(Br)c(NCc2nnsc2Cl)c1` the figure was 43.1%; with `CSc1nccc(N2CCC3(CCCN(CC4CC4)C3)C2)n1` (stereo not drawn), -21.9%; with `CN(Cc1noc(C2CC2)n1)C1CCCN(c2cccnn2)C1` (stereo not drawn), 5.9%.
With `COc1ccccc1CC(=O)NC(CC(=O)O)c1ccc(F)cc1` (stereo not drawn) the figure was 32.3%; with `COCc1ncn2c1CN(S(=O)(=O)c1cccc(F)c1)CC2`, -58.3%; with `CC(C)c1nccn1CCC(=O)NCC(C)(O)c1ccco1` (stereo not drawn), -33.4%.
Regarding `O=C(CCN1CCCO1)N1CC[C@@H](CNC(=O)N2CCCC2)[C@H](O)C1`, the INHIBITION is 43.7%.
Turning to `CCc1cc(NC2CCC(O)CC2)n2nc(C)c(C)c2n1` (stereo not drawn), the INHIBITION is given as 25.1%.
As for `CCCC(=O)N1CCOC2(COCCN(CC(=O)NC)C2)C1` (stereo not drawn), the figure is 3.25%; as for `Cc1ncsc1CN1Cc2cnn(C)c2C(COCC2CC2)C1` (stereo not drawn), -0.813%; as for `CCc1nnc(Nc2cccc(C3CCN(C(=O)CO)CC3)n2)s1`, 11.1%.
With `c1ccc(-c2nc(CCNCc3ccccn3)co2)cc1` the figure was 34.4%; with `Cn1cc(-n2cc3nc(N4CCOCC4)[nH]cc-3c2=O)cn1`, -38.7%; with `Fc1cnc(N2CCOCC3(CCCN(c4cnccn4)C3)C2)nc1` (stereo not drawn), -13.7%.
As for `CC1(C(=O)NCc2ccsc2)CCOCC1`, the figure is 44.9%; as for `CN(C)[C@@H]1CN(Cc2ccccn2)C[C@H]1c1cn(C)c2ccccc12`, 13.55%.
Regarding `COCCNc1cc(C2CCCNC2)ccn1` (stereo not drawn), the INHIBITION amounted to -14.775%.
As for `Cc1noc(C)c1CN1CC[C@H]2OCC[C@@]2(C(=O)NC2CCCC2)C1`, the INHIBITION is 17.1%.
As for `CCc1nc(CN2CCOC(CN(CC)c3cccnn3)C2)cs1` (stereo not drawn), the figure is 57%.
With `CC(C)Sc1ncccc1C(=O)NCc1cccc(N(C)C)c1` the figure was 19.6%.
As for `CN1CCN(c2ncccn2)CC1C(N)=O` (stereo not drawn), the figure is -7.66%.
For the compound `O=C(NC1CC1)C1CCc2nnc(C3CC3)n21` (stereo not drawn), the INHIBITION is recorded as 53.2%.
With `Cc1ccc(C(=O)N2CCC3(CCN(c4ccsc4)C3=O)C2)cn1` (stereo not drawn) the figure was -14.3%.
As for `Cc1nnc(N2CCCC3(CN(c4ccccn4)CCO3)C2)o1` (stereo not drawn), the figure is -34%; as for `CN(CC(=O)NC(Cc1ccsc1)c1cccnc1)Cc1ccccn1` (stereo not drawn), 26.1%; as for `C1CCC(CN2Cc3nnn(CC4CC4)c3C(COCC3CC3)C2)C1` (stereo not drawn), 63.3%.
As to `CN1CCC(N(CCc2ccccc2)C(=O)c2cc[nH]c2)CC1`, the INHIBITION is recorded as 32.8%.
With `CN(Cc1cccnc1)Cc1cncc2c1CCN(Cc1ccoc1)C2` the figure was 28.5%; with `O=C(NS(=O)(=O)Cc1ccc(F)cc1)C1CCc2ccccc21` (stereo not drawn), 11.7%; with `CC(SCc1ccc(Br)c2cccnc12)C(N)=O` (stereo not drawn), 21.1%.
As for `CC(=O)NCC(=O)N1Cc2nccn2CC(CN2CCCC2)C1` (stereo not drawn), the figure is 28.4%; as for `Cc1cccc(NC2CCc3c2[nH]c(=O)n(C2CCCCC2)c3=O)c1C` (stereo not drawn), 84%.
As for `CCn1cc(C(=O)Nc2cc(C(=O)OC)ccc2C(=O)OC)cn1`, the figure is 13.3%; as for `Fc1ccc(OCc2noc(CN3CCc4cncnc4C3)n2)cc1`, 50.4%.
Turning to `CN(C)C(=O)N1CCOCC2(CCN(c3ccccn3)C2)C1` (stereo not drawn), the INHIBITION is given as -3.1%.
For the compound `COCCCC1CCCCN1S(=O)(=O)c1cccc(C#N)c1` (stereo not drawn), the INHIBITION worked out at -41.8%.
As for `O=C1CSC(c2ccc(O)cc2)c2c(n(C3CCOCC3)[nH]c2=O)N1` (stereo not drawn), the figure is 60.1%.
As for `CN(CC(=O)NC(Cc1ccsc1)c1cccnc1)Cc1cccnc1` (stereo not drawn), the figure is 64.6%; as for `O=C(NCCCn1cccn1)C1(c2ccccc2)CCOCC1`, 16.8%.
With `CCSc1ccc(NC(=O)N2CCCC2c2ccncc2)cn1` (stereo not drawn), the INHIBITION is 35.2%.
Turning to `CCc1nc(C2CCCN(C(=O)c3cnn(CC)c3)C2)no1` (stereo not drawn), the INHIBITION was -8.69%.
For the compound `COc1ccc(OC)c(C(=O)N2CCC(Nc3cccnc3)CC2)c1`, the INHIBITION was found to be -5.08%.
Consider `Cc1nc(CN2CCC3(CCCN(Cc4ccncc4)C3)C2=O)cs1` (stereo not drawn), for which the INHIBITION came to -36.9%.
With `CC(CNC(=O)CCCc1ccccn1)c1ccsc1` (stereo not drawn) the figure was 60.2%.
With `CCOCC(O)CN1CCN(C(=O)Cc2ccc3c(c2)CCO3)CC1` (stereo not drawn) the figure was 9.25%; with `Cc1nc(C2CCCN(C(=O)COCCc3ccccc3)C2)no1` (stereo not drawn), 11.2%; with `CNc1cc(N2CCCC2CNCc2csc(C)n2)ncn1` (stereo not drawn), 29.425%.
As for `COc1cccc(-n2nnc(C(=O)N3CCCC(C)C3)c2C)c1` (stereo not drawn), the figure is -60.35%; as for `CCc1nc(NCc2ccccn2)c2c(n1)c(C)nn2C`, 42.1%; as for `CCC(CO)N(Cc1cccc(-n2cccn2)c1)Cc1ccccn1` (stereo not drawn), 25.5%.
Consider `Cc1nc(CN2CCCN(CCOc3cccc(C#N)c3)CC2)no1`, for which the INHIBITION turned out to be 20.1%.
With `CSC(C)CCN(Cc1ccccn1)Cc1sccc1C` (stereo not drawn) the figure was 62.9%.
As for `COc1ccc(CC(=O)NCC(O)c2sccc2C)cc1OC` (stereo not drawn), the figure is 53.8%; as for `CCc1nnc2n1CCN(C(=O)c1cnc(C3CC3)s1)C2`, 13.9%; as for `CCc1cnc(CN(C)C2CCN(CC(=O)Nc3cc(C)on3)C2)o1` (stereo not drawn), -32%.
As for `CC(=O)N1CC(=O)N(c2ccsc2)CC12CCN(Cc1ccccn1)C2` (stereo not drawn), the figure is -2.17%; as for `c1ccc(-c2noc(CCCN3CCCC3Cn3cccn3)n2)cc1` (stereo not drawn), 45.7%; as for `O=c1cc(Cn2cncn2)nc2n1CCCN(Cc1ccc(F)cc1)C2`, 22.5%.
With `O=C(O)C1(n2ccc(-c3ccco3)n2)CCN(Cc2ccccn2)CC1`, the INHIBITION worked out at 4.1%.
As for `c1cc(CN2CCC(c3nnc4n3CCCCC4)CC2)c2c(c1)OCO2`, the figure is 29.7%; as for `CCSc1cncc(NCc2ccc(N3CCNC(=O)C3)cc2)n1`, 82.2%.
On to `CCCN1CCc2[nH]cnc2C12CCN(C(=O)CCn1cccn1)CC2`, for which the INHIBITION stood at 54.8%.
For the compound `Cc1ccc(NC(=O)c2cc3c(=O)n(C)c(=O)n(C)c3nc2C)cc1Cl`, the INHIBITION is reported as -6.83%.
With `CC(C)CCN1Cc2c(C(=O)O)ncn2-c2ccccc2S1(=O)=O` the figure was 31.8%.
For `CC(C)c1nc(CN(C)C2CCN(CCS(C)(=O)=O)C2)no1` (stereo not drawn), the INHIBITION is given as 33.7%.
